ChEMBL document CHEMBL3988442, “University of Dundee, Small-Polar-MMV Screening Library” (2021)
Potency and affinity values are given separately.

biological target: Protein translocase subunit SecA (Escherichia coli (strain K12)) (UniProt P10408); assay: Assay to Identify E. coli SecA ATPase Inhibitors; assay type: functional; set-up: scale not given: direction of the effect not stated beside the values; details: 30 µM
Sequence (P10408 whole entry): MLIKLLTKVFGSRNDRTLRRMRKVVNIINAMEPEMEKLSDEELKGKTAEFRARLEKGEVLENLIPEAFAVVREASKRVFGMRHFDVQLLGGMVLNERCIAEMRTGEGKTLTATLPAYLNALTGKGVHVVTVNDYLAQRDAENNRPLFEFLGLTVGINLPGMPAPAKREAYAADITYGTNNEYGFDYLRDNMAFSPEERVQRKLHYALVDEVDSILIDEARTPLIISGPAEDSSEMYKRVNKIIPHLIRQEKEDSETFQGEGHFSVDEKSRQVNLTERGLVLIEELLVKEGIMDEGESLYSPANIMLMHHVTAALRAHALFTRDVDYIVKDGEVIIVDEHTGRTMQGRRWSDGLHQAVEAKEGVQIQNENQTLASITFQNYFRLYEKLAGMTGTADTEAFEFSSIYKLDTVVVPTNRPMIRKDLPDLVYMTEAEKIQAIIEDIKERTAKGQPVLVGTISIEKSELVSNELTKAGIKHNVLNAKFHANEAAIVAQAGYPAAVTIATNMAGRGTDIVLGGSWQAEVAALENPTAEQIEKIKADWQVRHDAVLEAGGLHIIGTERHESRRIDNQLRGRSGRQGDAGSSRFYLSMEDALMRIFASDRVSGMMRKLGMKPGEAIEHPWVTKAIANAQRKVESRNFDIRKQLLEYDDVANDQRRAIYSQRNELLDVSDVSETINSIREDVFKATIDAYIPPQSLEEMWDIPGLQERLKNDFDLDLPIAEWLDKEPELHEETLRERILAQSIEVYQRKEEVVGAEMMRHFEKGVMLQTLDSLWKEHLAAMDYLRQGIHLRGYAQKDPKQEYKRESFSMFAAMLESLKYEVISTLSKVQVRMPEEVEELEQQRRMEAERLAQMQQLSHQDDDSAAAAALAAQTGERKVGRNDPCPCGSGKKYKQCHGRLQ

| SMILES | Percent Effect [%] |
| --- | --- |
| Cn1c(Cn2ccnc2)nnc1C1CCN(C(=O)C2(C)CC2)CC1 | -1.61 |
| O=C(c1cnn(-c2ccccc2F)c1)N1CCN(CCO)CC1 | -0.313 |
| O=C(NCCCn1cccn1)C1(c2ccc(Br)cc2)CC1 | 0.127 |
| COCCC(=O)N1CCC2(CN(Cc3ccc(OC)c(F)c3)C2)C1 | 1.99 |
| O=C(c1cccc(S(=O)(=O)NCCCc2ccco2)c1)N1CCOCC1 | -4.29 |
| CC(=O)N1CCN(Cc2csc(-c3cnn(C)c3)n2)CC1 | -5.28 |
| Cc1cnn(CCNCC(=O)NCc2ccccc2)c1 | -0.968 |
| CCCc1cc(NC2CCc3ncnn3C2)n2ncnc2n1 (stereo not given) | -4.43 |
| CC(C)Sc1ncccc1C(=O)NCc1ccc(CS(C)(=O)=O)cc1 | -4.04 |
| CCc1nnc2n1CCN(Cc1ccc3c(c1)OCCO3)C2 | 0.332 |
| Cc1ccc(CN2CC[C@H]3OCC[C@@H](C(=O)NC4CC4)[C@@H]3C2)o1 | -6.72 |
| Cc1nc(C)n(C2CCCN(C(=O)CCc3ccncc3)C2)n1 (stereo not given) | -5.25 |
| CCOC[C@H]1CC[C@H]2[C@H](CCN2C(=O)c2ccncc2F)O1 | -2.56 |
| Cc1ccc(C(=O)NCC2(O)CCOCC2)cc1Br | -4.53 |
| N#Cc1cn(C2CC2)c(=O)n(CC(O)c2ccc(OC(F)F)cc2)c1=O (stereo not given) | -5.26 |
| O=C(CCc1nc2cccnc2[nH]1)Nc1cccnc1 | -3.23 |
| c1cnnc(NCC2CN(Cc3cccc4c3OCCO4)CCO2)c1 (stereo not given) | -3.5 |
| Cc1cc(N2CCN(Cc3ccc(-c4cc[nH]n4)o3)CC2)cc(C)n1 | -5.81 |
| COc1ccnc(N2CCN(C(=O)CN3CCCC3=O)CC2)n1 | -4.51 |
| N#Cc1ccnc(N2CCN(Cc3cccc(F)c3)CC2)c1 | -3.54 |

| SMILES | Percent Effect [%] |
| --- | --- |
| O=C(C(CNCc1ccsc1)c1ccccc1)N1CCOCC1 (stereo not given) | -5.96 |
| O=C(CCOc1cccc(F)c1)N1CCCC(n2cncn2)C1 (stereo not given) | -2.79 |
| Cc1nc(C)n(CC2CCCCN2CCCS(=O)(=O)N(C)C)n1 (stereo not given) | 4.38 |
| CCOC(C)c1nc(CN2CCNCC2)cs1 (stereo not given) | -3 |
| CC1CCCN(CCNC(=O)c2cncnc2C(C)C)C1 (stereo not given) | -2.89 |
| CC(C)NC(=O)c1sccc1N(C)S(=O)(=O)c1ccc(Cl)cc1 | 2.02 |
| Cc1cc(C)n(C2CCCN(C(=O)c3cnc4onc(C)c4c3)C2)n1 (stereo not given) | -2.86 |
| O=C(CCc1nc2cccnc2[nH]1)NCc1cccnc1 | -3.19 |
| CSCCC(=O)N1CCCC1c1ccsc1 (stereo not given) | 0.213 |
| COc1c(C)cnc(CSc2nnc(C)s2)c1C | -4.15 |
| CCOc1cc(C)nc(N2CCN(C(=O)c3ccc[nH]3)CC2)n1 | -3.03 |
| CC(C)NC(=O)N1CCC(n2ccc(C(F)(F)F)n2)CC1 | -6.7 |
| CC(C)c1nnc2n1CCN(CCCS(=O)(=O)c1ccccc1)C2 | -2.39 |
| Cc1cnn(CC2CN(Cc3nnc(C4CC4)o3)CCO2)c1 (stereo not given) | -7.99 |
| CC(NC(=O)NCCCNS(C)(=O)=O)c1ccncc1 (stereo not given) | -4.34 |
| CS(=O)(=O)CCC(=O)NC1(c2cccc(Br)c2)CC1 | -2.11 |
| Cc1cc(CN2CCN(C(=O)c3sccc3C(C)C)CC2)no1 | -1.68 |
| CC(=O)Nc1ccc(-n2ccc3nc(N4CCCC4)ncc3c2=O)cc1 | -3.46 |
| Cc1nc(C)n(CC2CCCN2CCc2cccs2)n1 (stereo not given) | -2.28 |
| Cc1nn(C)c(C)c1C1CCCN1C(=O)c1ccc(CN(C)C)cc1 (stereo not given) | -0.183 |
